# From ChEMBL document CHEMBL4513146, “CO-ADD screening of Karazin Kharkiv National University (Ukraine) compounds”
# Measured potencies and affinities stand elsewhere.
# Key:
# Klebsiella pneumoniae = conditions: Concentration 32 ug.mL-1;; ASSAY_TEST Inhibition of Bacterial Growth; detection method Absorption (OD600); MEDIA CAMHB; plate type 384well; NBS; CORNING #3640; time 18 hr
# Candida albicans = conditions: Concentration 32 ug.mL-1; ASSAY_TEST Inhibition of Fungal Growth; detection method Absorption (OD530)
# Cryptococcus neoformans = conditions: Concentration 32 ug.mL-1; ASSAY_TEST Inhibition of Fungal Growth; detection method Resazurin; Absorption (OD600-OD570); plate type 384well; NBS; CORNING #3640
smiles,measurement,setting,value
CCOc1ccc(-n2ccn3c(SCC(=O)NCc4ccc(Cl)cc4)nnc3c2=O)cc1,Inhibition,Klebsiella pneumoniae,11.7%
same,Inhibition,Candida albicans,0.49%
same,Inhibition,Cryptococcus neoformans,-7.68%
Cc1cccc(CN(c2ccc(F)cc2)S(=O)(=O)c2ccc3nnc(C)n3c2)c1,Inhibition,Klebsiella pneumoniae,6.15%
same,Inhibition,Candida albicans,1.93%
same,Inhibition,Cryptococcus neoformans,-4.65%
CC(C)NC(=O)CSc1nnc2c(=O)n(Cc3ccc(F)cc3)ccn12,Inhibition,Klebsiella pneumoniae,4.17%
same,Inhibition,Candida albicans,2.95%
same,Inhibition,Cryptococcus neoformans,-22.73%
CSc1ccc(CNC(=O)Cn2nc3c(Oc4ccccc4)nccn3c2=O)cc1,Inhibition,Klebsiella pneumoniae,13.75%
same,Inhibition,Candida albicans,0.62%
same,Inhibition,Cryptococcus neoformans,-8.38%
CCc1nnc2c(SCC(=O)Nc3ccc(Br)cc3)nc3ccccc3n12,Inhibition,Klebsiella pneumoniae,-1.42%
same,Inhibition,Candida albicans,31.58%
same,Inhibition,Cryptococcus neoformans,-6.67%
